# Screens as filed in PubChem BioAssay.
# This is a sample that favours compounds with a hit; in the whole collection about 3.8% have one here.
# ATXN2 expr inh: Primary qHTS for Inhibitors of ATXN expression; HEK-293 ATXN2-luciferase reporter, luminescence, 24 h; Potency, µM (doses to about 57 µM), for the others: at the highest dose activity change, negative = inhibition, actives largely listed as inhibitors; 0.72% of 360,000 active; AID 1745845, 2022; further: on the % scale 0 is the no-effect control and ±100 the full control effect; nearly all actives have a fitted effect of over 55% in size
#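 qHTS (up to 57 uM final) was run with 24 h compound exposure of reporter cells at 37 °C. Each well was multiplexed: SteadyGlo luminescence measured ATXN2-luciferase expression after a fluorogenic Gly-Phe-AFC viability readout (25 uM final).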
# ATXN viability: Viability Counterscreen for Primary qHTS for Inhibitors of ATXN expression; S2 cells (HEK-293 line with an ATXN2-luciferase reporter) viability, CellTiter-Fluor protease fluorescence, 24 h; 0.49% of 400,000 active; Potency, µM (titrated, usually from 56.7 µM), usual class: cytotoxic; further: nearly all actives have a fitted effect of over 40% in size
# TGFb inhibitor: qHTS for Inhibitors of TGF-b; HepG2 CAGA-GFP TGF-b/SMAD3 reporter, GFP fluorescence, 18 h; TGF-beta stimulated, 500 pg/mL final; Potency, µM (doses to about 46.1 µM), inactives show at the highest dose activity, negative = inhibition, usual class: inhibitors; 1.2% of 410,000 active; AID 588855, 2011; further: on the % scale 0 is the no-effect control and ±100 the full control effect; nearly all actives have a fitted effect of over 65% in size
#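 TGF-beta reporter screen: HEPG2 CAGA-GFP, 1% FBS, 500 pg/mL TGF-beta final, 18 h; per-cell GFP summed per well; curves fitted and categorized by class.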
# HepG2 tox: qHTS for Inhibitors of TGF-b: Cytotox Counterscreen; HepG2 CAGA-GFP viability, ATP luminescence, 18 h; 0.76% of 410,000 active; Potency, µM (titrated, usually from 46.1 µM), for the others: at the highest dose activity change, negative = cytotoxicity, usual class: cytotoxic
#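 CellTiter-Glo luminescence gave cytotoxicity after 18 hours at 37 degrees C. The cells were HepG2 CAGA-GFP in 1% FBS DMEM, stimulated with 500 pg/mL TGF-beta after compound addition. %Activity was normalised to no-cell wells (complete cell-killing) and DMSO (no toxicity), and curves were fitted and classified.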
# HT1080NT lethal: qHTS for induction of synthetic lethality in tumor cells producing 2HG: qHTS for the HT-1080-NT fibrosarcoma cell line; HT-1080-NT fibrosarcoma viability, CellTiter-Glo ATP luminescence, 48 h; Potency, µM (doses to about 46.1 µM), for the others: top-dose activity, negative = less viability, most hits filed as cytotoxic; 1.6% of 360,000 active; AID 686970, 2013;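 further: NT is the 2HG producing partner of a matched IDH1 knockdown line; 0% = DMSO-treated cells and -100% = media-only wells without cells; nearly all actives have a fitted effect of over 55% in size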
#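 Compounds were tested in concentration-response format on HT-1080-NT cells for 48 hours at 37 degrees C. Cell viability came from CellTiter-Glo luminescence; curves were classified by r2, response magnitude and activity.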
# HT1080 IDH1KD tx: qHTS for induction of synthetic lethality in tumor cells producing 2HG: qHTS for the HT-1080-IDH1KD cell line. HT-1080 IDH1 knockdown viability, ATP luminescence, 48 h. Potency, µM (doses to about 46.1 µM), without a hit: at the highest dose activity, negative = toxicity, usual class: cytotoxic. 2% of 360,000 active. AID 686971, 2013;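 further: 0% = DMSO wells and -100% = cell-free medium wells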
#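 Luminescent ATP read-out (CellTiter-Glo, 10 min at room temperature) after 48 h compound exposure at 37 °C gave viability of IDH1-knockdown HT-1080 cells. Activity was normalised to DMSO and cell-free wells, then fitted as concentration-response curves.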
# Numbers without * were called inactive; i = inactive; ? = inconclusive; / = no result shown; [ ] = another dose, or the depositor's remark. The call rests on the fitted dose curve; in most records, active means well fitted curve in the direction sought with a large enough effect; inconclusive means small, poorly fitted or top-dose-only effect, or another doubt; inactive means no such curve, though single readings can be large; an effect the other way counts as inactive or inconclusive. Potency means the concentration at half of the fitted maximal effect.
SMILES,ATXN2 expr inh,ATXN viability,TGFb inhibitor,HepG2 tox,HT1080NT lethal,HT1080 IDH1KD tx
Cc1ccc(N2CC(C)Cn3c2nc2c3c(=O)n(CC(=O)O)c(=O)n2C)cc1 (stereo unspecified),7%,i,15%,-6%,/,/
COc1ccc(/C=C\C(=O)NC2CC(=O)N(c3ccc(F)cc3)C2)cc1OC (stereo unspecified),/,/,0%,-27%,/,/
Cc1c(Cl)cccc1NC(=O)C(=O)NCCc1csc(-c2cccc(F)c2)n1,-4%,i,-17%,-1%,/,/
O=C(Nc1nnc(C2CC2)o1)c1ccc(S(=O)(=O)N2CCCCC2)cc1,-21%,i,?,-42%,-15%,-29%
Cc1[nH]n(-c2ccccc2)c(=O)c1/C=N/NC(=O)c1ccc(O)cc1O,/,?,-3%,-19%,?,23µM*
CCOc1ccc(S(=O)(=O)Nc2cc(Cl)ccc2O)cc1,-18%,i,?,-38%,?,23µM*
Cc1ccc(CNC(=O)CN(c2cc(C)cc(C)c2)S(=O)(=O)c2c(C)noc2C)cc1,4%,i,-6%,-4%,/,/
CN(CCC#N)C(=O)COC(=O)c1ccccc1C(=O)c1ccc(Cl)c([N+](=O)[O-])c1,-37%[11.3 µM],/,6%,0%,10µM*,16µM*
CC(C)N1C/C(=C/c2cccnc2)C(=O)/C(=C/c2cccnc2)C1,-11%,?,7.1µM*,-28%,6.5µM*,5.8µM*
O=C(N/N=C(\c1ccccc1)c1ccccn1)c1ccccc1Cl,22µM*,?,?,-48%,-15%,?
CCOC(=O)c1ccc(N2C(=O)c3n[nH]c(-c4cccs4)c3C2c2ccc(OCC)cc2)cc1 (stereo unspecified),?,?,1.6µM*,-64%,/,/
COc1cccc2sc(N3CCN(C(=O)CCS(=O)(=O)c4ccc(F)cc4)CC3)nc12,/,/,?,-16%,/,/
Cc1cccc(Nc2nc(-c3cccs3)cs2)n1,108%,i,13µM*,-19%,-18%,-28%
Cc1nn2c(C)c(C(=O)NCc3ccco3)cnc2c1-c1ccccc1,/,/,3%,0%,/,/
COC(=O)[C@@H]1CCCN1Cc1ccc2c(c1)CN(Cc1ccc(OC)c(C)c1)CCO2,/,i,/,/,/,/
Cc1cc2c(cc1S(=O)(=O)Nc1cccc(Cl)c1C)OCCN2C,/,/,?,-76%,/,/
NC(=S)N/N=C/c1ccc(C(F)(F)F)cc1,-28%,i,-29%,-22%,?,21µM*
COc1ccc(C(=O)Nc2ccc(NC(=O)c3cccc(OC)c3)cn2)cc1,-38%,i,?,-23%,21µM*,?
Cc1[nH]n(-c2ccccc2)c(=O)c1/C=N/Nc1nncc(-c2ccccc2)n1,2.8µM*,i,?,-5%,1.3µM*,0.79µM*
CCN(CC)CCN1C(=O)c2cccc3cc(N)cc(c23)C1=O,?,?,?,-13%,33µM*,33µM*
CCN(CC)S(=O)(=O)c1ccc2c(c1)C(=NO)c1cc(S(=O)(=O)N(CC)CC)ccc1-2,?,?,?,-55%,18µM*,7.3µM*
Oc1ccc(Br)cc1/C=N/NC(=S)NCCc1ccccc1,?,i,?,-185%,?,?
COc1ccc(-c2sc3ccccc3c2-c2ccc(OCCN(C)C)cc2)cc1,?,?,?,-97%,23µM*,?
CCOc1cc(C(=O)CSc2nnc(CNc3ccc(Cl)cc3)o2)ccc1NC(=O)CC,32µM*,20µM*,?,10µM*,-22%,?
Oc1ccc(-c2nnc(SCC3CCCCC3)o2)cc1,43%,?,-29%,11µM*,0%,-13%
SMILES,ATXN2 expr inh,ATXN viability,TGFb inhibitor,HepG2 tox,HT1080NT lethal,HT1080 IDH1KD tx
O=C1NC(c2ccccc2Cl)=N/C1=C/c1ccco1,33%,i,?,18µM*,-3%,-4%
CCC(=O)n1nc(-c2ccc(Cl)cc2)nc1N,-5%,i,4%,-8%,-4%,-5%
COCCNc1nc(NCc2cccc(OC)c2)c2sc(-c3ccccc3)cc2n1,-24%,?,?,11µM*,?,?
O=C(Nc1ccc(F)cc1)N1CCN(c2ccc3nnc(-c4ccc(F)cc4)n3n2)CC1,?,?,-6%,13%,?,?
COc1cc(OC)c(OC)cc1/C=C/c1cc(C(F)(F)F)[nH]c(=O)n1,4%,i,14%,0%,6%,4%
COc1ccc(C(=O)/C(=C\c2ccco2)N2C=CC=CC2=C(C#N)C#N)cc1,14µM*,/,3.5µM*,-50%,?,2.9µM*
O=S(=O)(c1ccc2c(c1)OCO2)N1CCN(c2nc(-c3cccs3)nc3ccccc23)CC1,/,/,/,/,10%,1%
Cn1c(=O)c2sccc2n2c(CCC(=O)NCc3ccc(F)cc3)nnc12,-5%,i,13%,-5%,/,/
Cc1cc(S(=O)(=O)ON2C(=O)c3ccccc3C2=O)ccc1F,/,?,11%,2%,1%,0%
CC(C)(C)OC(=O)N1CCC(CC2CC(c3cccc(Br)c3)=NO2)(C(=O)NCC2CCCCC2)CC1 (stereo unspecified),-2%,i,?,-13%,-5%,-2%
O=[N+]([O-])c1ccc(N2CCCCC2)cc1NCCOc1ccccc1,21%,i,-13%,4%,19%,19%
COc1ccc(CN2CCN(c3ccc(F)cc3)CC2)c(OC)c1OC,-22%,i,10%,19%,0%,-23%
Cc1ccc(S(=O)(=O)CCc2nnc(NC(=O)CCl)s2)cc1C,6%,i,-23%,-45%,?,15µM*
CS(=O)(=O)c1ccc(C(=O)N2CC(=O)Nc3ccccc32)cc1,-9%,i,2%,-2%,11%,0%
CN1CCN(c2ccc(-c3cc(NC=O)c4ncc(-c5ccc(F)c(Cl)c5)n4c3)cc2)CC1,?,/,20µM*,-86%,?,?
Cc1ccccc1-n1cc(-c2ccccc2)nc1SCC(=O)Nc1ccc(F)cc1,-23%,i,?,-3%,/,/
Cc1ccc(C)c(N2CCN(C(=O)c3ccc4nsnc4c3)CC2)c1,-35%,i,-24%,-19%,8.2µM*,9.2µM*
O=C(O)C1=NC(C(=O)O)CC(C=CN2c3cc(O)c(OC4OC(CO)C(O)C(O)C4O)cc3CC2C(=O)O)=C1 (stereo unspecified),8%,/,/,/,/,/
Oc1ccc(C[C@H]2CN([C@@H](Cc3ccccc3)CN3CCCC3CN3C(=S)NC[C@@H]3Cc3ccccc3)C(=S)N2CCc2ccccc2)cc1 (stereo partly specified),3%,?,/,/,-7%,6%
